# Source: the OligoGym collection
# Target: ETFB
# Assay: pooled miR-30 sensor sort-seq; sequence = guide strand
# Details: shRNA
# Further: reference of the scale not given here.
row,Sequence,sensor-assay potency score (higher = more potent)
1,TTTCAACTTGTCCCCCTCCAGC,-1.21
2,TTGGCTTTCATGATGTTGGGCA,0.503
3,AAGAAATCCAGCTGTCATCTGC,0.386
4,TTGGGCAGCGTGGCGTAGCGGG,-1.13
5,TCTCCTTGAGCCGCACAGCCTC,-1.05
6,TCGGTCTGCACCCATGGCCAGG,-1.71
7,ACAGTCATCATCGATGGCCTGT,-0.63
8,TGGAGGTCAGGTCCACACCCAG,-1.98
9,TTCTCCTTCTCTGCCAGCTTGG,-1.27
10,TCGATCTTCTTCTTCTTGGCTT,-0.249
11,TTGATCACCTCGATCTTCTTCT,0.521
12,TCCGTGACCACACCGGTCCTGT,-1.31
13,TCCACTTTCAACTTGTCCCCCT,-0.169
14,ACACTGATCACAGAGAGCTTGG,-0.751
15,AAGCGTTCTGCTTCTGCTGGGG,-0.0454
16,TCGTCTCCTGGCACTGTGCAGG,-1.37
17,TCTGGTTACAGTCATCATCGAT,-0.57
18,TTCTTGGCTTTCATGATGTTGG,-0.962
19,ATCACCTCGATCTTCTTCTTCT,-0.543
20,TTCATGGAGTGCTTCACACCAT,0.145
21,AATCCAGCTGTCATCTGCCCTG,-0.828
22,TTCTTCTTGGCTTTCATGATGT,-0.521

# Target: ETS1
# Assay: as above
# Details: shRNA
row,Sequence,sensor-assay potency score (higher = more potent)
1,TTTTGTCGTAATAGTAGCGTAG,-0.397
2,ATCTGCACATTCCATATCCGGG,-1.42
3,TTTCACATCCTCTTTCTGCAGG,-0.259
4,TAGAGTGATAGGTAAATAGTTC,-0.916
5,ATAGCTAATGAAGTAATCCGAG,-0.147
6,TATGCTTTCAAAAGAGTCCTGG,0.343
7,TTTCTTTGCTGCTTGGAGTTAA,-0.637
8,TTTATCAGTGAGTAATTCCAGA,-0.449
9,TTCTTGTTTGATAGCAAAGTAG,-1.22
10,TTGATATGGTTTCACATCCTCT,-1.06
11,TAGTCCTCTGAGTCGAAGCTGT,-0.809
12,TATCGTAGCTCTCTATGCTTTC,-0.783
13,TTCTTTAGTGAAACCACTGAAA,-0.218
14,TTTTCCGTCTTGATGATGGTGA,-0.268
15,TAGCTAATGAAGTAATCCGAGG,-1.48
16,TAGCAAAGTAGTCATTCTGCAA,-0.233
17,TTGTTTGATAGCAAAGTAGTCA,-0.385
18,AAGACTGACAGGATTTATCAGT,-0.516
